In the library only some 4.5% were active in any assay of this set; here they are far more common.
DAX1 inh-1: DAX1 (NR0B1) inhibitors, primary screen, cell-based, HEK293, Gal4-DAX1, luciferase luminescence. hit rate 0.99% among 340,000. AID 504766, 2011. HEK293 Gal4-DAX1 luciferase reporter. inhibition, % at 6.75 µM;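 active = inhibition above the mean over all tested compounds plus 3 SD, cut at about 4.2% in these data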;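 note: 0% = DAX1-transfected cells with DMSO and 100% = empty-vector control cells with DMSO; inhibition shows as a rise in luminescence from relieved DAX1 repression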
Target sequence (P51843 207-470 limits assumed): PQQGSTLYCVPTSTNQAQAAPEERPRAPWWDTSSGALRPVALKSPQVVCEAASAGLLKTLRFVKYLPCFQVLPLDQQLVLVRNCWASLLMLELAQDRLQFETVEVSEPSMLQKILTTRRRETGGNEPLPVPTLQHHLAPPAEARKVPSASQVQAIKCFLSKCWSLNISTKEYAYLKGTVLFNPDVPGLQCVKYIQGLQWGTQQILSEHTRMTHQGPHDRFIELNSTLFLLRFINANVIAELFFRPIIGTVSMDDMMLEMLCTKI
hgDAF12 agonist: H. glycines DAF-12 receptor agonists, primary screen, cell-based, luminescence, HEK293, GAL4 fusion, UAS-luciferase | HEK293 GAL4-hgDAF12 UAS-luciferase reporter, agonist luminescence; normalized to butyrate control | Nuclear hormone receptor DAF-12 (Heterodera glycines), GAL4 fusion | activation, % at 6.8 µM | hit rate 1.8% among 370,000 | AID 687014, 2013;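 active = activation above a cutoff set at the mean of all screened compounds plus 3 SD, cut at about 10% in these data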;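 note: 0% = DMSO wells and 100% = sodium butyrate wells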
GAA850 FXN act: FXN promoter activators, primary screen, cell-based, luciferase luminescence, HEK293 lucGAA850; HEK293 lucGAA850 FXN promoter luciferase reporter, 24 h; percent of 10 µM SAHA response; activation, % at 6 µM; hit rate 0.56% among 360,000; AID 540364, 2011;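 active = activation above the average of all compounds screened plus 3 SD, cutoff fixed separately per campaign, cut at about 7.5% in these data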;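 note: 0% = DMSO wells and 100% = 10 µM SAHA wells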
ssDAF-12 act: S. stercoralis DAF-12 nuclear receptor activators, primary screen, cell-based, luminescence, HEK293, GRIP1 co-expression, lit1-tk-luc; Nuclear hormone receptor DAF-12 (Strongyloides stercoralis); HEK293 ssDAF-12/GRIP1 lit1-tk-luc reporter; % of 3 µM dafachronic acid response; activation, % at 6.8 µM; hit rate 1% among 370,000; AID 652126, 2013;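 active = activation above the mean over all tested compounds plus 3 SD, cut at about 0.9% in these data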;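 note: 0% = DMSO-only wells and 100% = 3 µM delta7-dafachronic acid wells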
DAX1 inh-2: DAX1 (NR0B1) inhibitors on StAR promoter, primary screen, cell-based, luminescence, SF-1 (NR5A1), full-length DAX-1. HEK293T StAR-luciferase reporter, SF-1/DAX-1 repression relief. inhibition, % at 6.8 µM. hit rate 1.1% among 370,000. AID 652010, 2013;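 active = inhibition above the mean over all tested compounds plus 3 SD, cut at about 3.6% in these data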;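 note: 0% = DAX-1 cells with DMSO and 100% = cells lacking DAX-1 with DMSO; higher inhibition means more luminescence from relief of DAX-1 repression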
hcDAF12 agonist: H. contortus DAF-12 nuclear receptor activators, primary screen, cell-based, luminescence, HEK293, lit1-tk-luc reporter. HEK293 hcDAF-12 lit1-tk-luc reporter; 0% DMSO, 100% Δ7-dafachronic acid. activation, % at 6.8 µM. hit rate 1.4% among 370,000. AID 652067, 2013;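 active = activation above the mean of all tested compounds plus 3 SD, cut at about 5.5% in these data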;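 note: 100% = response to 3 µM Δ7-dafachronic acid high control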
hgDAF12 conf: H. glycines DAF-12 receptor agonists, confirmation, cell-based, luminescence, HEK293, GAL4-LBD fusion | HEK293 GAL4-hgDAF12 luciferase reporter, agonist mode; percent of butyrate response | activation, % at 6.8 µM | AID 743050, 2013 | shares compounds with hgDAF12 agonist | hit rate 80% among 3,300;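 active = mean activation over triplicate wells above the hit cutoff derived from the earlier primary screen, cut at about 11% in these data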;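 note: 0% = DMSO low control and 100% = 2 mM sodium butyrate high control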
LXR ag 2: LXR agonists, Gal4 luciferase reporter, confirmation, counter-screen for hgDAF-12 agonist project, cell-based, luminescence, HEK293, H. glycines campaign | activation, % at 6.8 µM | 24 h | shares compounds with hgDAF12 agonist | 3,300 tested, under 10 active;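 active = mean activation of the triplicate above a set limit carried over from the primary screen, none filed active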
Target sequence (P55055 whole entry, looked up, the tested form may be a part): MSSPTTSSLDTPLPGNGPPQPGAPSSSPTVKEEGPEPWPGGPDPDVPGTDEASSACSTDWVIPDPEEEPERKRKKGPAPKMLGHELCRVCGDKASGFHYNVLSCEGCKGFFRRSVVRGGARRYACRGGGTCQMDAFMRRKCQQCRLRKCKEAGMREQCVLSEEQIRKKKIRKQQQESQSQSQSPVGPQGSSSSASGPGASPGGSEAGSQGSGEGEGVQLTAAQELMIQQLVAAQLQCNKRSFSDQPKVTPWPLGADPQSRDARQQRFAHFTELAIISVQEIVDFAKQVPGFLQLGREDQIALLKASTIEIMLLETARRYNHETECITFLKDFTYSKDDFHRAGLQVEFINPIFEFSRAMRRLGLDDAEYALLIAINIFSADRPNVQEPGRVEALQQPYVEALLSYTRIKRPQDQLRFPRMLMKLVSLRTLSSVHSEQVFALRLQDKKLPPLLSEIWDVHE
* hit, by the source's call; . = not tested or not shown.

SMILES	DAX1 inh-1	hgDAF12 agonist	GAA850 FXN act	ssDAF-12 act	DAX1 inh-2	hcDAF12 agonist	hgDAF12 conf	LXR ag 2
CCCC(=O)Nc1ccc(NC(=O)c2ccccn2)cn1	2.0	13.3*	1.1	1.2*	2.5	2.7	9.3	0.5
Cc1ccc(-c2cc(C(=O)NN=C/C=C/c3ccco3)[nH]n2)cc1C	.	5.5	.	-1.4	1.0	-0.3	.	.
Cc1ccc(-c2cn(-c3ccccc3)c(=S)[nH]2)cc1C	3.7	19.5*	3.5	0.4	0.5	6.2*	14.4*	1.0
O=C(c1cnsn1)N1CCC(CO)(Cc2cccc(F)c2)CC1	1.6	15.2*	6.6	0.2	1.6	2.7	9.7	0.2
Cc1ccc(Cc2c(-c3ccc(Br)cc3)nc3ccc(Br)cn23)cc1	2.9	16.9*	-0.9	0.2	-2.5	1.9	9.1	0.2
COC(=O)c1cccc(NC(=O)c2onc3c2CCCC3)c1	1.1	17.1*	2.4	0.7	3.8*	6.0*	17.7*	0.9
COc1ccccc1/C=C1/C(=O)N(c2ccccc2)N=C1C	0.1	1.3	0.1	-0.8	0.0	0.6	.	.
COc1ccc(/C=C/C(=O)c2ccc3c(c2)OCO3)c(OC)c1	3.2	23.8*	6.3	0.1	3.3	3.6	17.2*	0.9
COC(=O)[C@]12C[C@H](CC(=O)N3CCN(C(=O)C4CC4)CC3)C(=O)N(Cc3ccco3)C1=C[C@H](C(C)(C)C)O[C@@H]2C	.	-3.3	.	-0.9	0.8	-1.9	.	.
Cc1ccc(NC(=O)NCC2CC2(Cl)Cl)cc1 (stereo not given)	1.9	13.3*	1.3	0.2	1.7	4.1	10.4	0.4
Cc1n[nH]c(=S)c2nn(-c3ccccc3F)c(C)c12	1.4	-0.4	2.1	-1.3	0.8	-1.2	.	.
COc1ccc(CC(=O)Nc2ccc(/C(C)=N/NC(=O)c3ccc(OC)cc3OC)cc2)cc1	0.1	1.9	0.8	-0.5	0.1	-2.4	.	.
O=C(c1ccc(F)cc1Cl)N(Cc1ccccn1)CC1CCCO1 (stereo not given)	.	31.3*	.	-0.9	0.3	-1.8	0.8	0.0
Cc1oc(-c2ccc(-c3ccccc3)cc2)nc1CN(C)C1CCOC1 (stereo not given)	1.1	15.8*	3.5	-0.5	1.1	2.1	14.3*	0.5
CC(=O)NCCC(=O)N1CCc2c([nH]c3ccccc23)C1c1cccc(Cl)c1 (stereo not given)	-0.6	-1.5	-0.8	-0.6	0.0	4.1	.	.
COc1ccccc1C(=O)OCCc1ccccc1	4.0	16.8*	4.7	0.9*	2.9	6.2*	11.5*	0.5
NC(=O)c1ccccc1NC(=O)CN1CCN(Cc2ccccc2)CC1	0.3	0.9	-2.4	-1.2	0.1	1.3	.	.
O=C(Nc1ccc2ccccc2n1)C1CCCCC1	.	14.7*	1.7	-0.1	2.4	2.0	15.6*	1.1
COc1ccc(C(=O)Nc2ccc(C)cn2)c(OC)c1	-4.2	-7.0	-13.4	-2.0	-1.3	-1.0	.	.
Cn1cccc1C(=O)NNC(=O)c1ccccc1Br	2.3	5.7	1.2	0.2	3.4	1.1	.	.
CC(C)Cc1ccc(C(=O)Nc2ccc(Cc3ccncc3)cc2)o1	-3.4	-2.5	-1.8	-1.6	-0.4	-1.6	.	.
Cc1cc(NC(=O)C2COc3ccccc3O2)no1 (stereo not given)	1.5	19.4*	3.5	-1.1	1.0	4.5	4.6	0.2
COCCCNC(=O)CSc1nnc(-c2cccnc2)n1C1CCCCC1	.	1.9	.	-1.3	-0.3	-0.5	.	.
CCN(CC)CCn1c(NC(=O)c2ccccc2O)nc2ccccc21	-0.1	4.8	1.5	0.3	-0.8	5.0	.	.
Cc1cc(C(=O)N/N=C2\CCCc3ccccc32)c(C)o1	1.4	5.0	1.2	-0.3	0.4	0.3	.	.
SMILES	DAX1 inh-1	hgDAF12 agonist	GAA850 FXN act	ssDAF-12 act	DAX1 inh-2	hcDAF12 agonist	hgDAF12 conf	LXR ag 2
CCN(CC)c1ccc(/C=N/NC(=O)c2ccc([N+](=O)[O-])cc2)cc1	0.8	2.2	-1.5	-1.2	-0.5	0.1	.	.
C[C@@H]1ON(C)[C@H]2C[C@H]3c4[nH]c5c(-c6ccc(F)cc6)cccc5c4CCN3C(=O)[C@@H]12	.	2.2	.	0.4	0.7	0.5	.	.
COc1ccc2occ(C(=O)c3cccs3)c2c1	2.3	15.0*	5.2	-0.8	0.5	4.4	13.2*	0.4
O=C(N/N=C\c1ccc2c(c1)OCO2)c1ccco1	3.5	14.4*	4.4	0.8	2.7	2.5	12.3*	0.6
COc1ccc(Nc2ccc([N+](=O)[O-])cn2)cc1	1.8	5.2	3.6	-1.2	0.6	1.5	.	.
O=C(N/N=C/c1sc(=O)n(-c2ccccc2)c1Cl)c1ccccc1	0.3	23.7*	1.7	-0.3	0.4	2.3	15.8*	0.7
CCN(CC)c1ccc(C=N/C(C#N)=C(\N)C#N)cc1	1.1	15.2*	6.6	-0.9	1.1	3.5	9.7	0.3
CS(=O)(=O)c1ccc(-c2csc(-c3cccnc3)n2)cc1	-0.5	2.8	3.4	-1.3	-0.1	0.0	.	.
CCOC(=O)C1(Cc2ccccc2Cl)CCN(C(=O)CN2CCOC2=O)CC1	2.3	16.6*	3.1	0.2	1.9	2.4	10.2	0.3
COc1ccc(NC(=O)c2ccc(C)cc2)cc1	-0.9	14.3*	2.9	0.8	3.9*	3.8	17.8*	0.9
O=C(NC1CCCc2ccccc21)c1ccccn1 (stereo not given)	-0.7	-0.6	1.8	-1.1	0.0	-0.9	.	.
O=C(CC1CCCCC1)Nc1nc2ccccc2s1	2.9	13.6*	6.7	-0.8	2.4	4.5	16.8*	0.7
CC1CCN(CC(=O)c2cccs2)CC1	-0.7	9.8	3.1	0.5	0.4	1.5	.	.

Compound activity deposited in PubChem BioAssay by The Scripps Research Institute Molecular Screening Center.
